# Hits are enriched below; roughly 9.8% of the tested compounds scored in any of these assays.
# HttQ103 aggreg = inhibitors of mutant huntingtin aggregate formation in PC12 cells; PC12 HttQ103-GFP aggregates, Acumen cytometry, 40 h; Potency, µM (top dose mostly 46.1 µM), actives largely listed as inhibitors; 220,000 tested, 1.1% active; further: nearly all actives have a fitted effect of over 60% in size
#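 Huntingtin Q103 exon 1–GFP aggregates in induced PC12 cells (100 nM tebufenozide) were quantified by cytometry from lysates, with compounds dosed in titration.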
# JMJD2E inh = inhibitors of human JMJD2E histone demethylase; Potency, µM (highest dose often 57.1 µM), usual class: inhibitors; AID 2147; 230,000 tested, 1.6% active; JMJD2E catalytic domain, FDH-coupled NADH fluorescence (FDH is formaldehyde dehydrogenase); B2RXH2; active means well fitted inhibition curve with a large enough effect, not every such curve was filed as active; inconclusive means small, poorly fitted or top-dose-only effect, or another doubt; inactive means no such curve, though single readings can be large or run the other way; further: nearly all actives have a fitted effect of over 50% in size
# HPGD block = HPGD (human) dehydrogenase inhibition; P15428; purified HPGD, NADH fluorescence kinetic, PGE2 substrate; Potency, µM, actives largely listed as inhibitors; 150,000 tested, 4.3% active; AID 894; active means well fitted inhibition curve with a large enough effect, not every such curve was filed as active; inconclusive means small, poorly fitted or top-dose-only effect, or another doubt; inactive means no such curve, though single readings can be large or run the other way
#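 20 nM HPGD preincubated 15 min at room temperature with compound in 50 mM Tris-HCl pH 8, 0.01% Tween 20. Started with 1 mM NAD+ and 30 uM prostaglandin E2; NADH fluorescence (360/450 nm) read 5 times over 30-s intervals, last minus first.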
# ALDH1A1 inh = inhibitors of human aldehyde dehydrogenase 1A1 | P00352 | Purified ALDH1A1, NADH fluorescence, propionaldehyde substrate | Potency, µM (titrated, usually from 75.3 µM), usual class: inhibitors | 220,000 tested, 7.3% active; active means well fitted inhibition curve with a large enough effect, not every such curve was filed as active; inconclusive means small, poorly fitted or top-dose-only effect, or another doubt; inactive means no such curve, though single readings can be large or run the other way
# Target sequence (P00352 whole entry, looked up): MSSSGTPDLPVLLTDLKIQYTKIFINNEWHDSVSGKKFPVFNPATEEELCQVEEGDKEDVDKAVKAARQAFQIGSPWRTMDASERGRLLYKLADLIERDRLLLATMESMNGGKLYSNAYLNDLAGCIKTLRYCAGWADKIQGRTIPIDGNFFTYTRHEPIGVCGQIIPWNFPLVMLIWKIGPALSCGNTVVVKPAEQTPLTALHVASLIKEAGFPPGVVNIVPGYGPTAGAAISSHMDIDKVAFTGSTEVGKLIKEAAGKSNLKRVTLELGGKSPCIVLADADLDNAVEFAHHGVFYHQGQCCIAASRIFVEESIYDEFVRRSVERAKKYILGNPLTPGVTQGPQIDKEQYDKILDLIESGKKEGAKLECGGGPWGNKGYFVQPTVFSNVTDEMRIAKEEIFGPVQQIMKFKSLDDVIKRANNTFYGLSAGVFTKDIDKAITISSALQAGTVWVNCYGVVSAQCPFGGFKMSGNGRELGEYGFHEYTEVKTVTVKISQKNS
# CBFb-RUNX1 inh = inhibitors of human CBF-beta and RUNX1 interaction | AlphaScreen CBFb-His/RUNX1-biotin binding, biochemical | Potency, µM (top dose mostly 59.8 µM), usual class: inhibitors | 230,000 tested, under 10 active | AID 1477
#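 Room-temperature protein-protein interaction test with 30 nM each of His-tagged CBF-beta and biotinylated RUNX1, 15 min with compound, then 90 min with nickel plus streptavidin beads. Signal read in AlphaScreen mode.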
# HTT ATP protect = cytoprotection in Huntington HTT-Q103 PC12 cell model; PC12 HTT-Q103 induced, cytoprotection, ATP luminescence, 40 h; Potency, µM (top dose mostly 56.4 µM), actives largely listed as activators; 230,000 tested, 0.14% active; further: nearly all actives have a fitted effect of over 45% in size
#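 Huntington model: PC12 line, ecdysone-inducible HTTQ103 exon1–GFP, tebufenozide 100 nM. Test articles in a dose series. Endpoint luminescence from cellular ATP.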
# A number is an active result; i = inactive; ? = inconclusive; nt = no result given; ! = not confirmed by another sample; [ ] = remark or other dose. Unless noted, the call rests on the fitted dose curve; in most records, active means well fitted curve in the direction sought with a large enough effect; inconclusive means small, poorly fitted or top-dose-only effect, or another doubt; inactive means no such curve, though single readings can be large; an effect the other way counts as inactive or inconclusive.
SMILES,HttQ103 aggreg,JMJD2E inh,HPGD block,ALDH1A1 inh,CBFb-RUNX1 inh,HTT ATP protect
Cc1nc2ncnn2c(C)c1CCC(=O)Nc1ccc(S(=O)(=O)N2CCCCCC2)cc1,i,i,16µM,6.3µM,i,i
Cn1c(Sc2ccc(-c3cccnc3)n2C)ccc1-c1cccnc1,nt,nt,i,i[13.5 µM],nt,i[10 µM]
CCCc1cc(C(=O)Nc2ccccc2SC)no1,i,i,22µM,?,i,i
NC(=O)CCC(C(=O)O)N1C(=O)c2ccc(O)cc2C1=O (stereo unspecified),i[9.22 µM],i,nt,nt,i,i[10 µM]
CCCN1CCC(=O)N(C(CSc2ccc(OC)cc2)CC(C)C)CC1 (stereo unspecified),nt,nt,nt,nt,i,nt
CCc1cc2c(=O)c(-c3ccc(F)cc3)c(C)oc2cc1OCC(=O)O,i[9.22 µM],i,nt,35µM,i,i
Cc1cc(C2=NNC(=NC3CC3)SC2)c(C)n1-c1ccccc1,i,i,i,3.5µM,i,i[10 µM]
FC(F)(F)COc1ccc(-n2ccnc2)nn1,i,i,nt,i,i,i
COc1ccc(N=CC2=C(O)CCCC2=O)cc1,i,i,i,?,i,i
COc1ccc(/C=C2\N=C(SC)NC2=O)cc1,i,i,22µM,i,i,i
COCCn1c(-c2ccc(-c3ccc([N+](=O)[O-])cc3Br)o2)nc2c1c(=O)[nH]c(=O)n2CC(C)C,i,?,nt,16µM,i,i[10 µM]
CCOc1ccc(NC(=S)Nc2ccc3nsnc3c2)cc1,3.55µM,i,28.2µM,3.55µM,i,nt
CC(C)c1[nH]nc2c1C(c1ccc(OC(=O)c3ccco3)cc1)C(C#N)=C(N)O2 (stereo unspecified),i,i,i,25µM,i,i[10 µM]
CC[C@@H](C)CN1C(=O)N[C@@H](c2ccccc2)C(C(=O)OC)=C1C,nt,i[11.4 µM],i,i[13.5 µM],i[13.1 µM],i[10 µM]
CC12CC3CC(C)(C1)CC(NCc1ccncc1)(C3)C2,i,i,nt,i,i,?
Cc1ccccc1NS(=O)(=O)c1cc(C(=O)N2CCc3ccccc3C2)ccc1C,i,i,i,i,i,i
CCOCC(=O)Nc1nc2c(s1)C(=O)CC(C)(C)C2,i,?,?,?,i,i
CCCC(=O)Nc1sc2c(c1C#N)CCCC2,i,i,i,?,i,i
COCCNC(=O)CCCn1c(=O)c2cc(OC)c(OC)cc2n(CC(=O)c2cccc(OC)c2)c1=O,i,i,nt,i,i,i
COc1cc(C2C(C#N)=C(N)Oc3n[nH]c(-c4cccnc4)c32)cc(Br)c1O (stereo unspecified),i,i,nt,i,i,nt
CC1=N/C(=C\c2ccc([N+](=O)[O-])cc2)C(=O)N1c1cc(Cl)ccc1C,i,i,i,11µM,i,i
COCCn1c(SCC(=O)c2c(N)n(C)c(=O)n(C)c2=O)nc2ccccc21,i,i,nt,i,i,?
O=C(/C=C/c1c(F)cccc1Cl)c1ccc(F)cc1,i,i,13µM,i,i,i
O=C(O)C1=C[C@H](c2ccc(F)cc2)C[C@H](OCc2ccc(CO)cc2)O1,i[9.22 µM],i,nt,nt,i,i[10 µM]
O=C(COC(=O)Cn1cnc2ccccc21)Nc1cccc(S(=O)(=O)N2CCOCC2)c1,i,i,nt,?,i,i
SMILES,HttQ103 aggreg,JMJD2E inh,HPGD block,ALDH1A1 inh,CBFb-RUNX1 inh,HTT ATP protect
CCCNC(=O)c1ccc(CN2CCc3ccccc3C2)cc1,i,i,i,i,i,i[10 µM]
Cc1cccc(Nc2cc(Cl)nc(SCC(=O)O)n2)c1C,i,?,25µM!,10µM!,i,i[10 µM]
CCc1ccc(OC2=NS(=O)(=O)c3ccccc32)cc1,i,i,nt,i,i,i
COc1ccc(/C=C2/N=C(SC)NC2=O)cc1OC,i[9.22 µM],i,nt,i,i,i[10 µM]
COc1cc(/C=C/C(=O)N2CCCN(C(=O)/C=C/c3cc(OC)c(OC)c(OC)c3)CC2)cc(OC)c1OC,i,i,nt,i,i,i
CCCc1cc(=O)oc2cc(C)cc(OC(=O)c3ccco3)c12,?,i,i,2.2µM,i,i
CCOc1ccc(C(=O)Cc2ccc3oc(C(=O)O)cc3c2)c(O)c1,i,i,7.94µM,?,i,i[10 µM]
C=CCN1C(=O)/C(=C/c2ccc(OCC(=O)O)cc2)S/C1=N/c1nccs1,i,i,i,5µM,i,nt
Cc1cc(Cc2cc(C)c(N)cc2C)c(C)cc1N,i,i,nt,22µM,i,i
O=C(c1ccco1)N(Cc1cccs1)C1CCS(=O)(=O)C1 (stereo unspecified),i,i,i,i,i,i[0.074 µM]
